In PubChem BioAssay (NCI):
This is part of a sample that, as a whole, favours compounds with a hit. Of some 83,000 tested, about 20% had one in any assay.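 Each cell line was grown in a 96-well plate and treated with one concentration of compound for 48 hours. Values below 10 were considered active.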 Unmarked numbers belong to inactive results. Activity calls are given as the source filed them.

Key:
Assay in all cases: NCI-60 one-dose screen, 48 h (100 = growth as untreated, 0 = no growth, -100 = all killed)
Details in all cases: 10 µM unless noted
HCT-15 colon = system: HCT-15 colon
HT29 colon = system: HT29 colon
SNB-75 CNS = system: SNB-75 CNS
SNB-19 CNS = system: SNB-19 CNS
U251 CNS = system: U251 CNS
PC-3 prostate = system: PC-3 prostate
SK-MEL-5 melanoma = system: SK-MEL-5 melanoma
UACC-62 melanoma = system: UACC-62 melanoma
LOX IMVI melanoma = system: LOX IMVI melanoma
SK-MEL-28 melanoma = system: SK-MEL-28 melanoma
SK-MEL-2 melanoma = system: SK-MEL-2 melanoma
SN12C renal = system: SN12C renal
UO-31 renal = system: UO-31 renal
ACHN renal = system: ACHN renal
CAKI-1 renal = system: CAKI-1 renal
A498 renal = system: A498 renal
CCRF-CEM leukemia = system: CCRF-CEM leukemia
MOLT-4 leukemia = system: MOLT-4 leukemia
TK-10 renal = system: TK-10 renal
EKVX NSCLC = system: EKVX NSCLC

Row | Compound | growth (HCT-15 colon) | growth (HT29 colon) | growth (SNB-75 CNS) | growth (SNB-19 CNS) | growth (U251 CNS) | growth (PC-3 prostate) | growth (SK-MEL-5 melanoma) | growth (UACC-62 melanoma) | growth (LOX IMVI melanoma) | growth (SK-MEL-28 melanoma) | growth (SK-MEL-2 melanoma) | growth (SN12C renal) | growth (UO-31 renal) | growth (ACHN renal) | growth (CAKI-1 renal) | growth (A498 renal) | growth (CCRF-CEM leukemia) | growth (MOLT-4 leukemia) | growth (TK-10 renal) | growth (EKVX NSCLC)
1 | COc1ccc(OC)c(C(=O)c2oc3ccc(Br)cc3c2N)c1 | 24.2% | 7.35% (active) | -29.4% (active) | 38.3% | 9.85% (active) | -1.02% (active) | 31.7% | 10.9% | 32.9% | 37.9% | -9.79% (active) | 39.4% | 27.5% | 50.7% | 0.0162% (active) | -13.8% (active) | 4.72% (active) | 19.4% | – | –
2 | CCCC(C(=O)OCC)C(C)OC(=O)OCC (stereo not drawn) | 99.9% | 104% | 79% | 106% | 102% | 102% | 103% | 103% | 99.1% | 107% | 94.7% | 101% | 80.1% | – | 96.3% | 118% | – | 89.8% | 98% | –
3 | O=C(O)c1cccc([N+](=O)[O-])c1/C=C/c1ccccc1 | 102% | 100% | 86.9% | 101% | 97.4% | 124% | 103% | 107% | 96% | 105% | 106% | 98.7% | 92.9% | 110% | 93.4% | 89.1% | 103% | 97.7% | – | –
4 | Nc1c(C(=O)Nc2ccccc2)sc2nc3c(cc12)CCCCC3 | 20.1% | -15.5% (active) | -6.57% (active) | 22.1% | 13.8% | 9.02% (active) | 11.3% | 5.45% (active) | 22.1% | 36.6% | 12.6% | 45.3% | 21.5% | 30.3% | – | -5.02% (active) | 2.92% (active) | 29.2% | 21.6% | –
5 | COc1cc(-c2nc(-c3nc4ccccc4[nH]3)cc3c2[nH]c2ccccc23)cc(OC)c1OC | 42.3% | 49.7% | 79.3% | 66.9% | 48% | 14.1% | 29% | 28.5% | 38.7% | 44.2% | 23.9% | 40.4% | 24.3% | 51.4% | 20% | 44.8% | 16.8% | 44.3% | – | –
6 | COc1ccc(C(=O)/C=C/c2cccc([N+](=O)[O-])c2)c(OC)c1 | -47.2% (active) | -3.14% (active) | 35.2% | 17% | -16.2% (active) | 33.3% | 41.4% | 31.5% | -73.3% (active) | 69.4% | 72.4% | 8.76% (active) | -13% (active) | – | 24.8% | – | 5.85% (active) | 7.24% (active) | 50% | –
7 | Nc1c(C(=O)Nc2cccc(C(F)(F)F)c2)sc2nc3c(cc12)C(O)CCC3 (stereo not drawn) | 36.7% | 17.7% | -6.78% (active) | 86.8% | 16.8% | 23.4% | 25.7% | 41.4% | 47.8% | 49% | 30.7% | 51.5% | 49.9% | – | 30.1% | -2.02% (active) | 14.5% | 24.7% | 54.6% | –
8 | CC(C)C[C@H](NC(=O)Cn1ccc(NCc2ccccc2)cc1=O)B(O)O | 23.5% | -15.2% (active) | 56.9% | 42.2% | 44.6% | 49.2% | -9.84% (active) | 4% (active) | -65.5% (active) | 27.4% | -6.74% (active) | 31.2% | -40.5% (active) | 9.74% (active) | – | -20.9% (active) | 2.78% (active) | -10.3% (active) | -10.7% (active) | –
9 | O=c1[nH]c2ccccc2cc1-c1nnc(Cc2ccccc2)o1 | 49% | 57.9% | 69.3% | 86% | 72.4% | 65.5% | 56.8% | 47.9% | 35% | 101% | 78.4% | 74% | 40% | – | – | 106% | 19% | 57.1% | 112% | –
10 | Cc1cc(C)c(NC(=O)c2sc3nc4c(cc3c2N)CN(Cc2ccccc2)CC4)c(C)c1 | 21.7% | 7.19% (active) | 7.64% (active) | 42.9% | 32.9% | 22% | 26.1% | 24.5% | 38.7% | 57.1% | 24% | 23.9% | 26.5% | 45.7% | – | – | 16.6% | 25% | 67.6% | –
11 | CCn1cc(C(=O)O)c(=O)c2cc(F)c(N3CCN(S(=O)(=O)c4ccc(Cl)cc4Cl)CC3)cc21 | 7.58% (active) | 1.87% (active) | 74.8% | 26.2% | 12.1% | 1.6% (active) | -55% (active) | 16.1% | -35.4% (active) | 107% | -18.1% (active) | 10.3% | -13.4% (active) | – | 4.75% (active) | -0.0481% (active) | 2.78% (active) | 1.8% (active) | 12.4% | –
12 | CC(C)[C@H](CO)Nc1nc(Nc2ccc(C(=O)NCCNS(=O)(=O)c3cccc4c(N(C)C)cccc34)c(Cl)c2)c2ncn(C(C)C)c2n1 | 51.9% | 9.2% (active) | 10.6% | 24.6% | 1.44% (active) | 17% | 12.1% | 22.2% | -3.44% (active) | 15.7% | -16.1% (active) | 12.1% | 77.2% | 43.4% | 48.6% | -9.15% (active) | -1.68% (active) | -12.1% (active) | – | –
13 | Cc1cc(C)c2c(=O)[nH]c(SCC(=O)Nc3cccc(S(=O)(=O)N(C)C)c3)nc2n1 | 119% | 104% | 90.7% | 95.9% | 108% | 95.4% | 113% | 98.3% | 101% | – | 96.5% | 109% | 94.6% | 108% | 107% | 104% | 89.1% | 96.1% | 98.4% | 93.3%
14 | COc1cc(CCn2nnc3c(Nc4ccc(N5CCOCC5)cc4)ncnc32)cc(OC)c1 | 93.6% | 99.3% | 94.2% | 93.3% | 95.6% | 72.1% | 93.6% | 91.5% | 97.5% | – | 115% | 103% | 86.9% | 97.4% | 93.9% | 80.4% | 84.5% | 76.4% | 123% | –
15 | CC1Cc2c(N(C)C)ncnc2N(C)c2ccc(O)cc21 (stereo not drawn) | 50.5% | 97.8% | 72.9% | 83.1% | 78.9% | 72.9% | 82.9% | 81.2% | 86.2% | – | 89.6% | 99% | 80.2% | 101% | 70.7% | 76.7% | 85.3% | 75.6% | 95.9% | 71.3%
16 | CC(=O)OC[Si](C)(C)c1ccccc1 | 99.7% | 105% | 89.8% | 102% | 93.7% | 95.8% | 97.3% | 102% | 103% | – | 126% | 99.6% | 94.9% | – | 92.1% | 103% | 108% | 112% | 107% | –
17 | NS(=O)(=O)c1ccc(CN2C(=O)c3cccc4cccc(c34)C2=O)cc1 | 88.5% | 102% | 83.9% | 100% | 99% | 93.3% | 96.8% | 97.1% | 96.2% | – | 93% | 93.1% | 57.3% | 88.1% | 75.9% | 108% | 85.8% | 95.5% | 81.8% | –
